Experimental data reported in PubChem BioAssay (Tox21).
Inconclusive results are not listed. A call without a number means that no potency is given here. Unmarked numbers belong to inactive results. Active and inactive are the calls of the source. The call rests on the fitted dose curve; in most records, active means well fitted activation curve with a large enough effect in the repeat runs; inconclusive means weak or mixed curves; inactive means flat fitted curve, though single readings scatter.

Test: A CellTox Green Cytotoxicity Assay to monitor cytotoxicity in HepG2 cells - 16 hour (AID 1224876); further: nearly all actives have a fitted effect of over 45% in size
Conditions: CellTox Green fluorescence; series mostly up to 76.8 µM
Excerpt: National Center for Advancing Translational Sciences [NCATS]
NIH Chemical Genomics Center [NCGC]
U.S. Environmental Protection Agency [EPA]
National Institutes of Environmental Health Sciences [NIEHS]
National Toxicology Program [NTP]
Cell-based models are critical for drug discovery. Determining the natural cytotoxic effects resulting from test compounds is an essential research activity. A CellTox Green Cytotoxicity Assay to monitor cytotoxicity in real time of continues cell culture during 40 hours of the compound treatment was used to screen Tox21 10K library compounds in HepG2 cells. CellTox Green Cytotoxicity Assay is a nonlytic, homogeneous, biofluorescent method to measure cytotoxicity in cell culture after experimental manipulation. The assay system uses a proprietary asymmetric cyanine dye that is excluded from viable cells but preferentially stains the dead cell's DNA. […] Viable cells produce no appreciable increases in fluorescence. Therefore, the fluorescence signal produced by the binding interaction with dead cell DNA is proportional to cytotoxicity.
The mixture of HepG2 cell suspension and reagents were dispensed at 600cells/6 ul/well in 1536-well tissue culture treated black solid bottom plates using a Multidrop dispenser. After the assay plates were incubated at a 37 C/5% CO2 incubator for 5 hours, 23 nL of compounds dissolved in DMSO, positive and negative controls was transferred to the assay plate by a pintool work station. The plates were incubated at 37 C for 40 hours. The fluorescence intensity were measured at 0h, 8h, 16h, 24h, 32h and 40h time points using ViewLux plate reader during compound treatment.
Potency means the concentration at half of the fitted maximal effect.

SMILES	Potency	cytotoxicity increase
CC(=O)/C=C/C1C(C)=CCCC1(C)C (stereo not given)	inactive	–
CC(C)(Oc1ccc(Cl)cc1)C(=O)OCCCOC(=O)C(C)(C)Oc1ccc(Cl)cc1	inactive	–
CN1CCC(OC(c2ccccc2)c2ccccc2)CC1	inactive	–
COC(=O)CSc1cc(N=c2sc(=O)n3n2CCCC3)c(F)cc1Cl	inactive	–
NCc1ccccc1	inactive	–
CC(C(=O)O)c1ccc(C(=O)c2ccccc2)s1 (stereo not given)	inactive	–
C[Si](C)O[Si](C)(C)O[Si](C)(C)O[Si](C)C	inactive	–
CNS(=O)(=O)Cc1ccc2[nH]cc(CCN(C)C)c2c1	inactive	–
CCCCCCc1ccc(N)cc1	49 µM (active)	–
CC(=O)c1ccc2c(c1)[C@H](NC(=O)c1ccc(F)cc1)[C@@H](O)C(C)(C)O2	inactive	–
Oc1ccc(C(O)CNCCCCCCNCC(O)c2ccc(O)c(O)c2)cc1O (stereo not given)	inactive	–
CCCCCCCC/C=C\CCCCCCCC(N)=O	inactive	–
Nc1ccc(C(=O)Nc2ccccc2N)cc1	inactive	–
CC(C(=O)O)c1ccc(-c2ccccc2)c(F)c1 (stereo not given)	49 µM (active)	–
CCN(CC)CCOc1ccc2c(c1)C(=O)c1cc(OCCN(CC)CC)ccc1-2	inactive	–
CCN(CCO)CCCC(C)Nc1ccnc2cc(Cl)ccc12 (stereo not given)	–	19.7% [at 6.97 µM]
CCCCOc1ccc(CC(=O)NO)cc1	inactive	–
CC(C)(C)c1cc(CCC(=O)OCC(COC(=O)CCc2cc(C(C)(C)C)c(O)c(C(C)(C)C)c2)(COC(=O)CCc2cc(C(C)(C)C)c(O)c(C(C)(C)C)c2)COC(=O)CCc2cc(C(C)(C)C)c(O)c(C(C)(C)C)c2)cc(C(C)(C)C)c1O	inactive	–
CC[C@@H]1C[C@H](N(Cc2cc(C(F)(F)F)cc(C(F)(F)F)c2)C(C)=O)c2cc(C(F)(F)F)ccc2N1C(=O)OC(C)C	inactive	–
FC(F)(F)C(F)(F)C(F)(F)C(F)(F)C(F)(F)C(F)(F)CCI	inactive	–

SMILES	Potency	cytotoxicity increase
CC1=CC(=O)/C(=C(/C)O)C(=O)O1	inactive	–
O=C(O)c1cn(C2CC2)c2cc(Cl)c(F)cc2c1=O	inactive	–
Cc1cc(C)c(S(=O)(=O)O)cc1N=Nc1cc(S(=O)(=O)O)c2ccccc2c1O	inactive	–
Cc1cc(NC(=O)C(=O)O)cc(C)c1Oc1ccc(O)c2c1CCC2	inactive	–
N#Cc1cc2ccccc2c2ccccc12	inactive	–
CC(=O)SCc1ccco1	inactive	–
CCOC(=O)CC(C)C	inactive	–
CCCCOC(=O)c1ccccc1C(=O)OCC(CC)CCCC (stereo not given)	inactive	–
NC[C@H]1O[C@H](O[C@H]2[C@H](O)[C@@H](O[C@H]3O[C@H](CO)[C@@H](O)[C@H](N)[C@H]3O)[C@H](N)C[C@@H]2N)[C@H](O)[C@@H](O)[C@@H]1O	–	10.8% [at 6.97 µM]
O=[N+]([O-])c1cc[n+]([O-])cc1	inactive	–
CCCC(=O)OCC	inactive	–
C=CC(=O)OCCOC(=O)CCC(=O)O	inactive	–
CCCc1ccccc1	inactive	–
C=CC[N+]1([C@H]2C[C@H]3[C@@H]4CC[C@H]5C[C@H](OC(C)=O)[C@@H](N6CCCCC6)C[C@]5(C)[C@H]4CC[C@]3(C)[C@H]2OC(=O)CC)CCCCC1	inactive	–
Cc1c(Cn2ccnc2)c2ccccc2n1CCC(=O)O	inactive	–
CCCC(C)C	inactive	–
NCCCOCCOCCOCCCN	inactive	–
CCOc1ccc(NC(=O)CC(C)=O)cc1	inactive	–
CC(=O)/C(C)=C/C1C(C)=CCCC1(C)C (stereo not given)	inactive	–
CC(C)(C)c1cc(CO)cc(C(C)(C)C)c1O	inactive	–
